# Compound activity from PubChem.
# The list is not random: actives were taken first. Their share in the collection is about 28%.
# CYP2C9 activ: human CYP2C9 activators, primary screen, biochemical, luminescence; AID 1024, 2008; hit rate 1.4% among 96,000; Cytochrome P450 2C9 (Homo sapiens), P11712; activation factor at 5 µM; recombinant CYP2C9, luciferin-H conversion; hits give high values; factor 1 = untreated enzyme, 0 = blocked;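 active means activation factor of 2 or more for CYP2C9 at a 5 µM dose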
# CYP2C19 inh: blockers of cytochrome P450 2C19 activity – biochemical, luminescence, ADME assay, primary screen; inhibition, % at 5 µM; CYP2C19 Supersomes, luciferin-H EGE luminescence, 30 min; hit rate 21% among 96,000;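 active means CYP2C19 inhibition above a set limit at 5 µM in the primary screen, cut at about 50% in these data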
# Pyk2 oligo antag: antagonists of Pyk2 self-association, primary screen, Q293 cells, FERM NanoBiT luminescence, HTS. Protein-tyrosine kinase 2-beta (Homo sapiens), Q14289. hits give low values. z-score (the deposit names both 25 µM and 10 µM). hit rate 0.83% among 99,000;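 active means Z-score of -3 or lower, scaled per plate to the spread of control and sample wells; inactive means z-score above -3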;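 further: negative z-score means lost luminescence so less FERM oligomerization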
# Target sequence (Q14289 whole entry, looked up): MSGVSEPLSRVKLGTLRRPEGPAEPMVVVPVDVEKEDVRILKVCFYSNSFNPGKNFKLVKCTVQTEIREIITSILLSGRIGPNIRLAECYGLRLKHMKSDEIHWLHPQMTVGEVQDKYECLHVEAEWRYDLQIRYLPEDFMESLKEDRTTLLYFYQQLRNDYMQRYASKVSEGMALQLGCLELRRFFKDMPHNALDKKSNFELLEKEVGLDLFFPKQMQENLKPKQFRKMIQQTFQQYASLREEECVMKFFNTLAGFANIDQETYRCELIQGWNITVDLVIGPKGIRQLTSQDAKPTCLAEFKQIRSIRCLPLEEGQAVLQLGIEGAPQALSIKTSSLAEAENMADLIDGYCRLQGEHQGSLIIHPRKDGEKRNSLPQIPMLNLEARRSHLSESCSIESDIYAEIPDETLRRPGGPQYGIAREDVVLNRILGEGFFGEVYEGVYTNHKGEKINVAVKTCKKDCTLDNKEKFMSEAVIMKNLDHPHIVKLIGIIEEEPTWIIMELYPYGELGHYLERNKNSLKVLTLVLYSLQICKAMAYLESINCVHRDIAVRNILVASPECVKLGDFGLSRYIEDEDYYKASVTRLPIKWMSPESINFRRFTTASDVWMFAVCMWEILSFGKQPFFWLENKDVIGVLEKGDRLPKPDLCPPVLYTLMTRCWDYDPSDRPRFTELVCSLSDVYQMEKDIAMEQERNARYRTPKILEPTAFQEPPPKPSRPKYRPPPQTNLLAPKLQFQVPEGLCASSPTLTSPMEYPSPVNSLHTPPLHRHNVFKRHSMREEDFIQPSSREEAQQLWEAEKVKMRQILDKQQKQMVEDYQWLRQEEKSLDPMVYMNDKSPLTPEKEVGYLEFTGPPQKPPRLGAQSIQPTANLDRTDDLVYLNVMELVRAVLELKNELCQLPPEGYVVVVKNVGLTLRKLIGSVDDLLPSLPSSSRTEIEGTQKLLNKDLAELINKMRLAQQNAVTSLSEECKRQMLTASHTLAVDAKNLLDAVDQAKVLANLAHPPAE
# CYP2C19 act: human CYP2C19 activators, primary screen, biochemical, luminescence. Cytochrome P450 2C19 (Homo sapiens), P33261. recombinant CYP2C19, luciferin-H EGE luminescence; hits give high values; 0 = fully inhibited enzyme, 1 = untreated enzyme. activation factor at 5 µM. 96,000 tested, under 10 active. AID 1025, 2008;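 active means activation factor of at least 2 at 5 µM in the primary screen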
# CYP2C9 inh: blockers of cytochrome P450 2C9 activity – biochemical, luminescence, ADME assay, primary screen. P11712. CYP2C9 Supersomes, luciferin-H conversion. hit rate 20% among 96,000. inhibition, % at 5 µM;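 active means blocking of liver enzyme CYP2C9 beyond about 50% at 5 µM, limit read from the data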
# A number is an active result; 0 = inactive; - = not tested or not shown.
SMILES,CYP2C9 activ,CYP2C19 inh,Pyk2 oligo antag,CYP2C19 act,CYP2C9 inh
COC(=O)c1ccc(C2NC(=S)N(c3ccccc3)C(C)=C2C(=O)Nc2ccccc2OC)cc1 (stereo not drawn),0,80,0,0,81
CCOC(=O)C1=C(C)NC(=O)C(C#N)C1c1ccco1 (stereo not drawn),0,0,0,0,0
CSc1nc2ccc(NS(=O)(=O)c3ccc4c(c3)OCCO4)cc2s1,0,100.4,0,0,84.5
CN(C)c1ccc(-c2nnn(CC(=O)Nc3ccccc3N3CCOCC3)n2)cc1,0,0,0,0,89.6
C=CCOc1ccc(C2N3CC4(CC)CN2CC(CC)(C3)C4=O)cc1 (stereo not drawn),0,0,0,0,0
CN(C(=O)Nc1ccc(Cl)cc1Cl)[C@H]1c2cc(Br)ccc2OC[C@H]1CO,0,0,0,0,87.0
CN(C)S(=O)(=O)c1cccn1-c1ncc(C(F)(F)F)cc1Cl,0,0,0,0,0
Cc1cccc(N(CC(=O)NC2CCCC2)C(=O)CCCC(=O)Nc2ccccn2)c1,0,78.1,0,0,61.7
CC1(C)C(=O)OC(c2cccs2)C2(CCCCC2)C1=O (stereo not drawn),0,0,0,0,0
CCCCC(CC)CNC(=O)c1[nH]c(C)c(C(C)=O)c1C (stereo not drawn),0,63,-,0,75
O=C(O/N=C/c1ccc2c(c1)OCO2)c1ccccc1Cl,0,0,-,0,0
Cc1c(C(=O)NCCC2=CCCCC2)cccc1[N+](=O)[O-],0,0,0,0,0
CC(C)C(=O)Nc1ccc(C(=O)c2ccccc2)cc1,-,-,0,-,-
ONC(=Nc1ccccc1)c1ccc(Cl)cc1,0,90,0,0,0
CCOC(=O)c1cc(-c2ccc(/C=N\n3cnnc3)o2)ccc1Cl,0,0,0,0,66
COc1ccccc1N1C(=O)C2C3C=CC(C3)C2C1=O (stereo not drawn),0,0,0,0,0
CCOC(=O)N1CCN(C(=O)CN(Cc2ccc(Cl)cc2)S(=O)(=O)c2ccccc2)CC1,0,0,0,0,0
COc1ccc(/C=N/NS(=O)(=O)c2ccc(C)cc2)cc1OC(=O)c1ccccc1,0,0,0,0,0
NC(=O)c1ccc(C(F)(F)F)n(Cc2c(Cl)cccc2Cl)c1=O,0,0,0,0,0
COc1ccc(-n2c(COc3ccccc3)nnc2SCc2ccc(C#N)cc2)cc1,0,96.0,0,0,92.6
COc1ccc(C2CCCN2C(=O)Nc2ccccc2)cc1OC (stereo not drawn),0,72,-,0,0
O=C(C1CCN(S(=O)(=O)N2CCOCC2)CC1)N1CCOCC1,0,0,0,0,0
O=C(COc1ccc(Cl)cc1Br)N1CCN(c2ccccc2)CC1,0,0,0,0,0
Cc1cc(O)c(C(C)C)cc1NC(=O)c1cccc(Cl)c1,0,60,0,0,56
C[C@H](N)c1nnc(SCc2c(Cl)cccc2Cl)o1,0,98.8,0,0,58.2
SMILES,CYP2C9 activ,CYP2C19 inh,Pyk2 oligo antag,CYP2C19 act,CYP2C9 inh
CC(C)CN(CC(C)C)C(=O)C12CCC(C)(C(=O)O1)C2(C)C (stereo not drawn),-,-,0,-,-
COc1ccc(CN(C(=O)c2ccco2)c2ccc(Br)cc2)cc1OC,0,80,0,0,89
COc1ccc(/C=C2/C(=O)N(CC3CCCO3)C(=S)N2C)c(OC)c1 (stereo not drawn),0,64,0,0,90
O=C(Nc1cccnc1)Nc1ccc(F)c(Cl)c1,0,85,0,0,76
O=C(CSc1nnc2ccccn12)NC(=O)NC1CCCC1,0,0,0,0,0
Cc1cccc(OCCN2CSC(=S)N(C)C2)c1,0,78.7,0,0,87.7
Cc1cc(C(=O)Nc2sc3c(c2C#N)CCC(C)C3)no1 (stereo not drawn),0,0,0,0,76
Cc1onc(-c2ccccc2)c1C(=O)NCCc1ccc(Cl)cc1,0,0,0,0,0
O=C(c1cccc(Cl)c1Cl)N1CCN(c2ccccn2)CC1,0,0,0,0,0
COC(=O)[C@H](C)NC(=O)Nc1cccc(C)c1,0,0,0,0,0
Cc1nn(C)cc1CNC(=O)c1cnn2c1NC(c1ccc(Br)cc1)CC2C(F)(F)F (stereo not drawn),0,0,0,0,0
CCOc1cc(S(=O)(=O)NC2CCCCCC2)ccc1F,0,0,0,0,0
CCOC(=O)c1[nH]c(C)c(C(=O)Nc2cccc(Cl)c2C)c1C,0,0,0,0,0
CCOc1cc(S(=O)(=O)N(CC)CC)ccc1F,2.3,95,0,0,0
Cc1ccc(C(=O)NNC(=O)CSc2nnc(-c3ccncc3)n2C)cc1,0,0,0,0,0
N#Cc1c(-c2ccccc2)c(-c2ccccc2)nn(CC(=O)NNC(=O)Nc2ccc(Cl)c(Cl)c2)c1=O,0,0,0,0,61.6
CCCCCCn1c(SCC(C)C)nc2c1c(=O)[nH]c(=O)n2C,0,0,0,0,57.0
Cc1cc(Cl)ccc1OCCCC(N)=O,0,0,0,0,0
CCCNC(=O)c1cc2nc(-c3ccccc3)cc(C(F)(F)F)n2n1,-,-,0,-,-
CCCOC(=O)C1[C@H]2C(=O)N(CC3CCCO3)C[C@]23C=C[C@H]1O3 (stereo partly drawn),0,0,0,0,0
Cc1ccc(S(=O)(=O)NCCCCCC(=O)Nc2ccccn2)cc1,0,0,0,0,0
Cc1ccc(SCC(=O)N(Cc2nc(-c3ccccc3)no2)C(C)C)cc1,0,76.9,0,0,78.8
CCOC(=O)C1=C(C)NC(C)=C(C(=O)OCC)C1c1sccc1C,0,56,-3.3,0,90
O=C(CC(=O)Nc1ccccn1)Nc1ccccn1,0,0,0,0,0
O=C(Nc1ccc(S(=O)(=O)N2CCCCC2)cc1)c1ccc(CN2CCc3ccccc3C2)cc1,0,0,0,0,68
SMILES,CYP2C9 activ,CYP2C19 inh,Pyk2 oligo antag,CYP2C19 act,CYP2C9 inh
CCOC(=O)Cn1nnc(-c2ccc(SC)cc2)n1,0,0,0,0,0
CC(NC(=O)c1ccccc1O)c1ccccc1 (stereo not drawn),0,57.8,0,0,0
Fc1ccc(NC(=S)N2N=CCC2c2ccccc2)cc1 (stereo not drawn),0,64,0,0,0
COc1ccc2[nH]c(C)c(CCN3C(=O)C4C5C=CC(C5)C4C3=O)c2c1 (stereo not drawn),0,93.7,-,0,0
CS/C(=N\S(=O)(=O)c1cccs1)NC(=O)CSc1nc2ccccc2s1,0,79.9,0,0,100.3
CC(=O)Nc1ccc(C2NC(=O)c3ccccc3O2)cc1 (stereo not drawn),0,0,0,0,0
COc1cccc(-n2nnnc2SCC(=O)c2cc(OC)ccc2OC)c1,0,0,-,0,0
O=C(NCc1ccco1)C1CCN(C(=O)c2cc3sccc3n2Cc2ccc(F)cc2)CC1,0,86,0,0,98
Cc1ccc(-n2[nH]c(C)c(/C=C3/C=Nc4ccccc43)c2=O)cc1C,-,-,0,-,-
CN(C(=O)COC(=O)COc1ccccc1F)C1CCS(=O)(=O)C1 (stereo not drawn),0,0,0,0,0
O=C(CN1C(=O)COc2ccccc21)NCc1ccc(C(=O)O)cc1,0,0,0,0,0
Cn1c(=O)[nH]c(=O)c2c1nc(SCC(O)CO)n2Cc1ccccc1Cl (stereo not drawn),0,0,0,0,0
CN(C)c1ccc(-c2nnn(CC(=O)N3c4ccccc4CCc4ccccc43)n2)cc1,0,71.3,0,0,76.7
